# Measured values taken from the antibiotic and cytotoxicity screens of Wong et al. (2023).
# Hit rate of the full screen: of about 39,000 compounds, about 500 (1.3%) were called active. Many of the other results were omitted from the sample, so actives are more common in it than they were.
# Tested on: S. aureus RN4220
# Experiment: growth inhibition call (relative growth <= 0.2)
# Conditions: 50 µM
row,SMILES,growth inhibition call
1,O=C(C[C@@H]1CC[C@@H]2[C@H](COC[C@H](O)CN2S(=O)(=O)c2ccccc2)O1)N1CCOCC1,inactive
2,COCC(=O)N(C)C[C@H]1Oc2cc(C#Cc3cccnc3)ccc2S(=O)(=O)N([C@@H](C)CO)C[C@@H]1C,inactive
3,CC1(C)S[C@H]2[C@@H](NC(=O)[C@@H](N)c3ccccc3)C(=O)N2[C@@H]1C(=O)O,inactive
4,Cc1ccc(S(=O)(=O)N(C)C[C@H]2Oc3ccc(NS(=O)(=O)c4ccccc4)cc3C(=O)N([C@@H](C)CO)C[C@H]2C)cc1,inactive
5,CS(=O)(=O)NCc1cnc2n1CCN(C(=O)[C@H]1CCOC1)CC2,inactive
6,COc1cc(Cl)ccc1Oc1ccc(Cl)cc1Cl,inactive
7,COc1cc(N2CCC(N3CCN(C)CC3)CC2)ccc1Nc1ncc(Cl)c(Nc2ccccc2S(=O)(=O)C(C)C)n1,inactive
8,NNC(=O)[C@@H]1C(c2ccccc2)[C@H]1C(=O)NN (stereo partly specified),inactive
9,O=C1OC(c2cc(I)c(O)c(I)c2)(c2cc(I)c(O)c(I)c2)c2ccccc21,inactive
10,CO[C@@H](CN(C)C(=O)C1CCOCC1)[C@@H](C)CN(C(=O)Nc1ccc(C(F)(F)F)cc1)[C@H](C)CO,active
11,Cc1cc(C(=O)Nc2cccc3c2O[C@H](CN(C)Cc2ccc4c(c2)OCO4)[C@H](C)CN([C@@H](C)CO)C3=O)n(C)n1,inactive
12,C[C@H](CO)N1C[C@H](C)[C@H](CN(C)C(=O)CCCN(C)C)OCCCC[C@H](C)Oc2ccc(NS(C)(=O)=O)cc2C1=O,inactive
13,Cc1ccc(C(=O)Oc2ccc(/C=N/c3cccs3)cc2)cc1,inactive
14,CCCCCCCCCCCCCCCC[N+](C)(C)Cc1ccccc1.[Cl-],inactive
15,CNC(CC(C)C)C(=O)NC1C(=O)NC(CC(N)=O)C(=O)NC2C(=O)NC3C(=O)NC(C(=O)NC(C(=O)O)c4cc(O)cc(O)c4-c4cc3ccc4O)C(O)c3ccc(c(Cl)c3)Oc3cc2cc(c3OC2OC(CO)C(O)C(O)C2OC2CC(C)(N)C(O)C(C)O2)Oc2ccc(cc2Cl)C1O.Cl (stereo unspecified),active
16,NCCNC(=O)c1nc(-c2ccc(Br)o2)no1,inactive
17,C[C@@H]1CN([C@@H](C)CO)C(=O)Cc2cc(NC(=O)NC3CCCCC3)ccc2O[C@H]1CN(C)C(=O)Nc1ccc(C(F)(F)F)cc1,inactive
18,CC1CC2C3CCC4=CC(=O)C=CC4(C)C3(Cl)C(O)CC2(C)C1(OC(=O)c1ccco1)C(=O)CCl (stereo unspecified),inactive
19,C[C@H](O)C#Cc1cnc2c(c1)C(=O)N([C@@H](C)CO)C[C@H](C)[C@@H](CN(C)C(=O)Nc1ccc(C(F)(F)F)cc1)O2,inactive
20,O=C(CCCCCCC(=O)N/N=C/c1cc(I)cc(I)c1O)NO,inactive
21,CCC(=O)NC[C@H](Cc1ccc(OCCc2nc(-c3ccccc3)oc2C)cc1)N/C(C)=C\C(=O)c1ccc(C(F)(F)F)cc1,inactive

row,SMILES,growth inhibition call
1,O=C(N[C@H](c1ccc(Cl)cc1)c1ccsc1)C1CCN(Cc2ccc(Oc3ccccc3)cc2)CC1,inactive
2,O=C(C[C@H]1CC[C@H]2[C@@H](COC[C@@H](O)CN2C(=O)Nc2ccc(Cl)cc2)O1)NCCc1ccncc1,inactive
3,CC(C)NC(=O)Nc1ccc2c(c1)CC(=O)N([C@@H](C)CO)C[C@@H](C)[C@@H](CN(C)S(=O)(=O)c1ccc(F)cc1)O2,inactive
4,O=C(C[C@H]1CC[C@H]2[C@@H](COC[C@@H](O)CN2C(=O)Nc2ccc(Cl)c(Cl)c2)O1)NCc1ccc(Cl)c(Cl)c1,inactive
5,COc1ccc(S(=O)(=O)N(C)C[C@@H]2Oc3c(NC(=O)NC(C)C)cccc3C(=O)N([C@@H](C)CO)C[C@@H]2C)cc1,inactive
6,CO[C@@H]1CN(C)C(=O)c2cc(NC(=O)CC(F)(F)F)ccc2OC[C@H](C)N(C(=O)C2CCOCC2)C[C@@H]1C,inactive
7,CC(=O)c1ccccc1OC[C@@H](O)CN(CCO)CCO,inactive
8,C[C@@H]1CN([C@H](C)CO)C(=O)c2cccc(NC(=O)CCCCCC(=O)Nc3ccccc3N)c2O[C@@H]1CN(C)Cc1ccc(-c2ccccc2)cc1,inactive
9,CC(C)NC(=O)Nc1ccc2c(c1)C(=O)N([C@@H](C)CO)C[C@@H](C)[C@H](CN(C)C(=O)Nc1ccc3c(c1)OCO3)O2,inactive
10,O=C(Nc1cc(Cl)cc(Cl)c1O)c1c(O)c(Cl)cc(Cl)c1Cl,active
11,COC(=O)CC1C(C)(C)C(OC(C)=O)C2CC3=C4CC(=O)OC(c5ccoc5)C4(C)CCC3C1(C)C2=O (stereo unspecified),inactive
12,COc1cc(NC(=O)c2cccc(-n3cc(NC(=O)Nc4cccc(C)c4)cn3)c2)cc(OC)c1OC,inactive
13,C[C@@H]1CN([C@H](C)CO)C(=O)Cc2cc(NC(=O)Nc3ccc4c(c3)OCO4)ccc2O[C@H]1CN(C)C(=O)Nc1ccc(C(F)(F)F)cc1,inactive
14,Cc1noc(C)c1NC(=O)N(C)C[C@@H]1Oc2ccc(NC(=O)Nc3ccc(C(F)(F)F)cc3)cc2C(=O)N([C@H](C)CO)C[C@@H]1C,inactive
15,CO/N=C(\C(=O)N[C@@H]1C(=O)N2C(C(=O)O)=C(CSC(=O)c3ccco3)CS[C@H]12)c1csc(N)n1,active
16,COc1cc(C)c(C(=O)O)c(O)c1,inactive
17,CC(=O)OC1CC(OC(C)=O)C2(C)C(CC(OC(C)=O)C3(C)C4=CC(=O)OC(c5ccoc5)C4(C)CCC32)C1(C)C (stereo unspecified),inactive
18,COc1cc2nc(N3CCCN(Cc4ccccc4)CC3)nc(NC3CCN(Cc4ccccc4)CC3)c2cc1OC,inactive
19,Cn1nnnc1SCC1=C(C(=O)[O-])N2C(=O)C(NC(=O)C(O)c3ccccc3)C2SC1.[Na+] (stereo unspecified),active
20,Cc1ccc(S(=O)(=O)N(C)C[C@H]2Oc3ccc(NS(=O)(=O)c4c(C)noc4C)cc3CC(=O)N([C@H](C)CO)C[C@H]2C)cc1,inactive
21,CCOc1ccc2ccccc2c1C(=O)NC1C(=O)N2C1SC(C)(C)C2C(=O)[O-].[Na+] (stereo unspecified),active

row,SMILES,growth inhibition call
1,COCC(=O)N1CC[C@]2(CC1)CN([C@H](CO)c1c2c2ccc(cc2n1C)OC)C(=O)Cc1ccccc1,inactive
2,O=c1[nH]c(=O)n([C@@H]2C[C@@H](O)[C@@H](CO)O2)cc1F,active
3,Cc1cncc2cccc(S(=O)(=O)N[C@H]3CN[C@@H](COC(=O)NCCOCCOCCN)C3)c12,inactive
4,O=C(C[C@H]1CC[C@@H]2[C@H](COC[C@H](O)CN2S(=O)(=O)c2ccc(Cl)cc2)O1)NCC1CCCCC1,active
5,C[C@H]1CCCCO[C@H](CN(C)CC2CCCCC2)[C@@H](C)CN([C@@H](C)CO)C(=O)c2cc(NC(=O)C3CCCCC3)ccc2O1,inactive
6,C[C@H](CO)N1C[C@H](C)[C@H](CN(C)S(C)(=O)=O)Oc2ccc(NC(=O)Cn3cnnn3)cc2C1=O,inactive
7,N[C@@H]1CC[C@@H](c2ccc(Cl)c(Cl)c2)c2ccccc21,active
8,Cc1noc(C)c1S(=O)(=O)Nc1ccc2c(c1)C(=O)N([C@@H](C)CO)C[C@H](C)[C@@H](CN(C)S(=O)(=O)c1ccc(Cl)cc1)O2,inactive
9,CC(=O)OC1CC2(C)C(CC(O)C3C4(C)CCC(O)C(C)C4CCC32C)C1=C(CCC=C(C)C)C(=O)O (stereo unspecified),active
10,OC[C@@H]1CCCN1,inactive
11,C[C@@H]1CN([C@H](C)CO)C(=O)c2cc(NC(=O)C3CCCCC3)ccc2O[C@@H](C)CCCCO[C@@H]1CN(C)C(=O)Nc1ccccc1,inactive
12,C[C@@H]1CN([C@H](C)CO)C(=O)c2cccc(NS(=O)(=O)c3ccccc3)c2O[C@H]1CN(C)C(=O)Nc1cccc2ccccc12,inactive
13,C[C@H]1CN([C@@H](C)CO)C(=O)Cc2cc(NC(=O)CCC(F)(F)F)ccc2O[C@H]1CN(C)S(=O)(=O)c1cn(C)cn1,inactive
14,O=C(C[C@@H]1CC[C@H]2NC[C@H](O)COC[C@@H]2O1)NCCN1CCCCC1,inactive
15,C[C@@H]1CCCCO[C@H](CN(C)C(=O)Nc2ccc3c(c2)OCO3)[C@@H](C)CN([C@H](C)CO)C(=O)c2cc(NC(=O)Nc3ccccc3)ccc2O1,inactive
16,Cc1ccc(-n2cnc3cc(NCc4cccs4)ccc32)cc1,inactive
17,C[C@H]1CN([C@@H](C)CO)C(=O)Cc2cc(NS(C)(=O)=O)ccc2O[C@@H]1CN(C)C(=O)Nc1ccc(C(F)(F)F)cc1,inactive
18,Cc1noc(C)c1NC(=O)Nc1ccc2c(c1)C(=O)N([C@@H](C)CO)C[C@H](C)[C@H](CN(C)C(=O)NC1CCCCC1)OCCCC[C@@H](C)O2,inactive
19,COc1cccc(C#Cc2cnc3c(c2)C(=O)N([C@@H](C)CO)C[C@@H](C)[C@@H](CN(C)C(=O)C2CCOCC2)O3)c1,inactive
20,C[C@H](CO)N1C[C@H](C)[C@@H](CN(C)C(=O)Nc2cccc3ccccc23)Oc2ccc(NC(=O)Cn3cnnn3)cc2CC1=O,inactive
21,Cc1ccc(S(=O)(=O)N(C)C[C@@H]2Oc3ccc(NC(=O)Nc4cccc5ccccc45)cc3C(=O)N([C@@H](C)CO)C[C@H]2C)cc1,inactive

row,SMILES,growth inhibition call
1,O=C(NCC(F)(F)F)[C@H]1[C@H](CO)[C@H]2Cn3c(cccc3=O)[C@@H]1N2C(=O)C1CCC1,inactive
2,O=C(CN1CCOCC1)N[C@H]1CC[C@H](CCNS(=O)(=O)c2ccccc2F)O[C@H]1CO,inactive
3,CS(=O)(=O)N1[C@@H]2c3ccc(-c4ccccc4)c(=O)n3C[C@H]1[C@H](CO)[C@H]2C(=O)NCC1CC1,inactive
4,C[C@@H]1CN([C@H](C)CO)C(=O)Cc2cc(NS(=O)(=O)c3ccccc3)ccc2O[C@H]1CN(C)CC1CC1,inactive
5,Oc1ccc(O)cc1,inactive
6,C[C@H]1CN([C@@H](C)CO)C(=O)c2cccc(NS(=O)(=O)c3ccc(F)cc3)c2O[C@H]1CN(C)Cc1ccc(Cl)c(Cl)c1,inactive
7,Cc1nn(C)c(COc2ccc(N3CCN(S(=O)(=O)N(C)C)CC3)cc2)c1-c1cccc2c(CCCOc3cccc4ccccc34)c(C(=O)O)n(CCN3CCNCC3)c12,inactive
8,O=C(C[C@@H]1CC[C@@H]2[C@H](COC[C@H](O)CN2C(=O)Nc2cc(Cl)cc(Cl)c2)O1)N1CCOCC1,active
9,C[C@@H]1CN([C@H](C)CO)C(=O)c2cccc(NS(C)(=O)=O)c2O[C@@H]1CN(C)S(=O)(=O)c1ccc(F)cc1,inactive
10,C[C@@H]1CCCCO[C@H](CN(C)S(=O)(=O)c2cn(C)cn2)[C@H](C)CN([C@@H](C)CO)C(=O)c2cc(NS(=O)(=O)c3ccc(F)cc3)ccc2O1,inactive
11,O=C(O)P(=O)(O)O,active
12,CC1=CC(=O)c2ccccc2C1=O,active
13,Cn1cnc(S(=O)(=O)N2C[C@H](O)COC[C@@H]3O[C@H](CC(=O)NC4CCCC4)CC[C@H]32)c1,inactive
14,COc1ccc(S(=O)(=O)N(C)C[C@@H]2Oc3ccc(NS(C)(=O)=O)cc3C(=O)N([C@H](C)CO)C[C@@H]2C)cc1,inactive
15,Clc1ccc(C(Cn2ccnc2)OCc2c(Cl)cccc2Cl)c(Cl)c1.O=[N+]([O-])O (stereo unspecified),inactive
16,O=C([O-])CCC(=O)OCC(NC(=O)C(Cl)Cl)C(O)c1ccc([N+](=O)[O-])cc1.[Na+] (stereo unspecified),inactive
17,NC1=CC(=O)c2ccccc2C1=O,inactive
18,COc1ccc(NC(=O)N(C)C[C@@H]2OCCCC[C@H](C)Oc3ccc(NC(=O)C4CCCCC4)cc3C(=O)N([C@H](C)CO)C[C@H]2C)cc1,inactive
